Bioassay records as filed in PubChem BioAssay.
HSF1 activator – increases HSF-1 driven luciferase reporter signal | 300,000 compounds, 1.7% hits | NIH3T3-HGL HSF-1 luciferase reporter, MG132, 8 h; 100% = twice DMSO control signal | activation, % at 9 µM;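 active means mean replicate activation of at least 50% with a set share of replicates each reaching 50%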;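 further: 0% = median of the neutral control wells and 100% = twice that signal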
dFosB activator – mouse delta FosB homodimer activation | P13346 | purified delta FosB, TAMRA-CDK5 oligo fluorescence polarization; percent of positive-control signal above neutral wells | activation, % at 25 µM | 340,000 compounds, 0.99% hits | AID 493131;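 active means mean activation above about 17%, with every replicate also reaching it, limit read from the data, passing the limit was not always enough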
Target sequence (P13346 whole entry, looked up): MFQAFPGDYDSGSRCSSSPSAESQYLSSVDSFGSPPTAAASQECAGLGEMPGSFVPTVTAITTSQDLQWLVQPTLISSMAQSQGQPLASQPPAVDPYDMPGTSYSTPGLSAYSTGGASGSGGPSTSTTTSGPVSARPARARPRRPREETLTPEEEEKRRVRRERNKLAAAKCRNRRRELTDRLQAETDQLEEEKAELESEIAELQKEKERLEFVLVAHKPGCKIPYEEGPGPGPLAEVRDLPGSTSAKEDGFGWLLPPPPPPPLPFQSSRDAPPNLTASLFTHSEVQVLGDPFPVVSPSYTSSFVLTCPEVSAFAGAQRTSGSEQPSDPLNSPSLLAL
Platelet DG rel – modulates dense granule release in human platelets; human platelet-rich plasma, SFLLRN dense granule ATP release, luminescence; 300,000 compounds, 0.22% hits; inhibition, %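 (compounds screened at 7.5 µM in platelet-rich plasma)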;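 active means mean replicate score, as percent of positive control, at or above 50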
HSP90 inh – HSP90 refolding inhibition in rabbit reticulocyte lysate | 290,000 compounds, 0.91% hits | inhibition, % at 5.6 µM | luciferase refolding luminescence, 3 h | AID 1789;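 active means inhibition above the screen-wide mean plus 3 SD, computed separately per campaign, cut at about 16% in these data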;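 further: 0% = DMSO wells and 100% = 60 µM geldanamycin wells; inhibitors lower the luminescence because luciferase stays unfolded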
MPTP inh – permeability transition pore inhibition | isolated mouse mitochondria, Ca2+ swelling absorbance, 30 min | inhibition, % at 10 µM | 360,000 compounds, 1.4% hits | AID 602449;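 active means inhibition of 50% or more, scaled per plate between neutral and stimulator controls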;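 further: 0% = DMSO wells given calcium and 100% = 1 mM EGTA wells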
HSF1 inh – HSF1 inhibition. NIH3T3-HGL HSE-luciferase, MG132-induced, luminescence 8 h; stronger effect = lower value. activity change, negative = inhibition, % at 7.5 µM (by protocol). 300,000 compounds, 0.77% hits;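 active means more than half of replicate wells show activity change below -50%, luminescence cut by over half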;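 further: luciferase reports HSF-1 transcriptional activity via heat shock element; 0% = median of DMSO wells and -100% = zero luminescence signal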
The depositor's hits bear a star; i = inactive; u = inconclusive; x = no result given. This is a sample that favours compounds with a hit; in the whole collection about 4.9% have one here.

SMILES | HSF1 activator | dFosB activator | Platelet DG rel | HSP90 inh | MPTP inh | HSF1 inh
O=C(C[n+]1ccccc1)Nc1ccccc1C(=O)O | -5 | -2 | 5 | 0 | 4 | -5
N#CCCN1CCN(C(=S)c2ccc(-c3ccc(Cl)c(Cl)c3)o2)CC1 | 100* | 14 | 2 | 0 | -2 | 61
Cc1ccsc1/C=N/Nc1nc2ccccc2[nH]1 | 803* | 3 | 20 | 6 | -1 | i
Cc1oc2ccc(OCc3c(F)cccc3Cl)cc2c1C(=O)O | -66 | 1 | 2 | 3 | 5 | -57*
OCc1ccc(O)c2ncccc12 | -58 | 1 | 0 | -3 | -2 | -54*
CN(C(=O)COC(=O)CSc1ccc(C(N)=O)cc1[N+](=O)[O-])C1CCCCC1 | -2 | -11 | -4 | x | 0 | 1
O=C(c1ccc(Br)o1)N1CCN(c2ccc3nnc(-c4ccccc4)n3n2)CC1 | 12 | -30 | 13 | 2 | -2 | 2
O=CN1CCCN(Cc2nc(-c3cccc(Cl)c3)no2)CC1 | -12 | -7 | 3 | 4 | 1 | 2
O=C(NNc1cccc(Cl)n1)Nc1ccc(Cl)cc1 | 77* | -2 | -5 | -11 | 6 | 33
O=[N+]([O-])c1ccccc1OCc1nc(-c2cccs2)no1 | 82* | 4 | 5 | -8 | -2 | 27
CCOC(=O)c1cnc2c(-c3ccccc3)cnn2c1N | 53* | -3 | 10 | 0 | 2 | 31
COc1cc(/C=N/Nc2ccc(Cl)c(C(=O)O)c2)ccc1OCC(=O)N1C(C)CCCC1C (stereo not drawn) | 9 | -9 | -5 | 0 | 3 | 0
Cc1ccc2nc(-c3ccc(C#N)cc3)c(Cc3ccccn3)n2c1 | x | x | x | x | -2 | x
Cc1c(C)n(Cc2ccc(F)cc2)c2ccc(C(=O)N3CCN(c4ccccn4)CC3)cc12 | 4 | 27* | 6 | 5 | 0 | 0
Cc1cccc(N2C(=O)/C(=C/c3cccnc3)SC2=S)c1 | 37 | -2 | -11 | -4 | 1 | 23
COc1cccc(C(=O)N2CCN(c3ncccn3)CC2)c1 | 6 | 4 | -11 | -2 | -2 | 5
O=C(Nc1ccc(F)cc1)c1ccc(=O)[nH]n1 | -74 | -8 | 6 | -2 | 0 | -71*
O=[N+]([O-])c1ccc(N/N=C/c2ccccc2O)cc1 | 73* | 10 | -5 | -9 | 10 | 70
OC(CNCC1COc2ccccc2O1)COCc1cccs1 (stereo not drawn) | -6 | 0 | 3 | -2 | -2 | 0
COc1ccccc1CC(=O)Nc1ccc2c(c1)C(=O)NC2=O | -23 | 0 | -7 | -1 | -2 | -4
COCCN(Cc1ccc(OC)cc1)c1c(C)nc2ccc(C(=O)Nc3ccc(NC(C)=O)cc3)cn12 | x | x | x | x | 0 | x
Cc1cc2nc(-c3ccccc3O)[nH]c2cc1C | x | 11 | x | x | 3 | x
COc1ccccc1-c1cc(C(F)(F)F)nc(S(=O)(=O)CCCC(=O)N2CCCCC2C)n1 (stereo not drawn) | 79* | -25 | -1 | 1 | -4 | 82
CC(C)(CO)NCc1cccc(OCc2ccc(Cl)cc2)c1 | 38 | -4 | -10 | 6 | 0 | 19
Cc1c(C(=O)N2CCCCC2)c(S(=O)(=O)N(C)Cc2ccccc2)c(C)n1C | 4 | 0 | 56* | -2 | -2 | -9
SMILES | HSF1 activator | dFosB activator | Platelet DG rel | HSP90 inh | MPTP inh | HSF1 inh
COc1ccc(CCCC(=O)Nc2cc(C)ccc2OC)cc1 | -17 | -1 | -5 | 3 | -1 | 0
CC(C)C1Cc2c(C#N)c(N)n(C)c(=S)c2CO1 (stereo not drawn) | -63 | -6 | -14 | 2 | -2 | -52*
COCCn1c(N)c(N(Cc2ccccc2)C(=O)c2ccc(C#N)cc2)c(=O)[nH]c1=O | 55* | -1 | 10 | -3 | 0 | 13
CN(C(=O)c1ccc(S(=O)(=O)N2CCOCC2)cc1)C1CCS(=O)(=O)C1 (stereo not drawn) | -26 | 0 | 14 | x | -2 | -12
Oc1ccc(C[C@H]2CNC(=S)N2CC2CCCN2C[C@H](Cc2ccc(O)cc2)N2C[C@H](Cc3ccccc3)N(CC3CCCCC3)C2=S)cc1 (stereo partly drawn) | x | 49* | x | x | 0 | x
CC(C)(C)CC(C)(C)N=C1Nc2ccccc2NC12C[C@H]1CCC(=O)N3CC[C@@H](C2)[C@@H]13 (stereo partly drawn) | x | 4 | x | x | 0 | x
Cn1ncc2c(O/N=C(\N)c3ccc(C(C)(C)C)cc3)ncnc21 | -93 | -20 | 5 | 2 | 5 | -92*
COc1ccc(Cc2nnc(SCC(=O)c3ccc4c(c3)NC(=O)CO4)o2)cc1 | 0 | -2 | 1 | x | 0 | -1
CC(C)(O)C#Cc1ccc(C(=O)Nc2ccc3c(c2)OCO3)s1 | 60* | 1 | 14 | -4 | 0 | 41
O=[N+]([O-])c1ccc2cn(-c3ccccc3)nc2c1 | 44 | -9 | 1 | 1 | 3 | 34
CN1/C(=C\C=O)C(C)(C)c2ccccc21 | -3 | 23* | 0 | -1 | 1 | -2
O=C(O)CCSc1nnc(-c2ccc3c(c2)OCO3)o1 | -60 | 0 | -1 | 16* | -2 | -52*
COc1ccc(-c2coc3cc4oc(=O)c(CC(=O)O)c(C)c4cc23)cc1 | 71* | -2 | 1 | 2 | -1 | 21
CN(C)CCCN(C(=O)c1ccc(C(=O)c2ccccc2)cc1)c1nc2cc3c(cc2s1)OCCO3 | -48 | u | 1 | 0 | -1 | -43
O=C1/C(=N\S(=O)(=O)c2cccs2)C([n+]2cccc(Cc3ccccc3)c2)=C([O-])c2ccccc21 | 139* | -6 | -3 | 5 | 2 | 88
CCCCNc1c(-c2ccc(OC)c(SC(C)CC)c2)nc2cc(C)ccn12 (stereo not drawn) | x | -1 | x | x | 46 | x
COc1cccc(CNC(=O)CSc2nc3ccc(C)cc3[nH]2)c1 | -5 | -5 | 6 | 5 | 1 | 1
C#CCOCCOCCOCCNc1nc(N2CCN(C(=O)CCCCCCCCCCNC(=O)[C@H](CO)n3cc(CCCSC)nn3)CC2)nc(N2CCN(C(=O)CCCCCCCCCCNC(=O)[C@H](CCCCN)n3cc(C[C@@H](C)CC)nn3)CC2)n1 | -85 | x | -7 | x | x | -85*
O=C(CSc1nnnn1Cc1ccccc1)NC1CCCCC1 | 7 | -6 | 2 | 0 | 2 | -3
O=c1c2ccccc2sc2nc(C3CCCCC3)n(Cc3ccco3)c(=O)c12 | 86* | -11 | -1 | 3 | 4 | 84
C[C@H](CO)N1C[C@H](C)[C@@H](CN(C)S(=O)(=O)c2ccccc2F)Oc2ncc(Br)cc2C1=O | x | x | x | x | 0 | x
O=C(Cc1cccs1)NCc1cccc(Br)c1 | 23 | 1 | 3 | -5 | 0 | 9
O=C(NC1CCN(C(=S)NCc2ccco2)CC1)c1cccc(F)c1 | 16 | 7 | -1 | -6 | -1 | -1
COc1ccc(CCNC(=O)C2Cc3ccccc3C(=O)O2)cc1 (stereo not drawn) | 4 | 1 | 5 | -3 | -2 | -4
